# Measurements taken from PubChem BioAssay (EPA / NIEHS).
# Results filed as inconclusive are left out. Calls of active or inactive are those of the source. How the source made its calls, unless noted: active means hit-call score of the fitted dose curve at least 0.9, where 1 is the maximum; inactive means score below 0.9.
# How the values were obtained:
# [1] = BSK_LPS_PGE2: BioMAP Diversity Plus: LPS Assay for Prostaglandin E2 (PGE2) Biomarker Activity (AID 2283082); details: primary human HUVEC with PBMC; actives raise or lower the signal;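 on AC50: secreted prostaglandin E2 measured by ELISA in LPS-stimulated co-culture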
# Outline: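 Endpoint derived from bidirectional curve fitting versus DMSO of ELISA-measured PGE2 in LPS-stimulated human primary vascular co-culture (HUVEC with PBMC) harvested at 24 h.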
# [2] = read-out: Macrophage colony-stimulating factor (MCSF), CSF1 (gene 1435); assay: BSK_LPS_MCSF: BioMAP Diversity Plus: LPS Assay for Macrophage colony-stimulating factor (MCSF) Biomarker Activity (AID 2283083); details: primary human HUVEC with PBMC; actives raise or lower the signal
# Outline: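 HUVEC–PBMC co-culture, M-CSF measured by ELISA 24 h after chemical dosing. Fitted in both directions relative to DMSO as negative control; overt cytotoxicity assessed by SRB total-protein staining in parallel cultures.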
# [3] = read-out: Tissue Factor, F3 (gene 2152); assay: BSK_LPS_TissueFactor: BioMAP Diversity Plus: LPS Assay for Tissue Factor Biomarker Activity (AID 2283084); details: primary human HUVEC with PBMC; actives raise or lower the signal
# Outline: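 Human umbilical vein endothelial cells co-cultured with PBMC were dosed with compound. Cell-surface CD142 was measured by ELISA 24 h later. Activity was fitted bidirectionally against DMSO, with SRB total-protein staining in parallel cultures for cytotoxicity.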
# [4] = read-out: Tumor necrosis factor (Homo sapiens) (UniProt P01375); assay: BSK_LPS_TNFa: BioMAP Diversity Plus: LPS Assay for Tumour Necrosis Factor alpha (TNFa) Biomarker Activity (AID 2283085); details: primary human HUVEC with PBMC; actives raise or lower the signal
# Outline: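 Primary human vascular co-culture of HUVEC and PBMC; TNFa ELISA 24 h after treatment, analysed as increase or decrease relative to DMSO control.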
# [5] = read-out: Vascular cell adhesion molecule 1 (VCAM1), VCAM1 (gene 7412); assay: BSK_LPS_VCAM1: BioMAP Diversity Plus: LPS Assay for Vascular cell adhesion molecule 1 (VCAM1) Biomarker Activity (AID 2283086); details: primary human HUVEC with PBMC; actives raise or lower the signal
# Outline: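 Primary human vascular co-culture (umbilical vein endothelium plus PBMC) stimulated with LPS received chemical; 24 h later VCAM-1 was read by ELISA. Overt cytotoxicity was assessed by sulforhodamine B staining of parallel cultures at the same time point.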
# [6] = read-out: CD38, CD38 (gene 952); assay: BSK_SAg_CD38: BioMAP Diversity Plus: SAg Assay for CD38 Biomarker Activity (AID 2283087); details: primary human HUVEC with PBMC; actives raise or lower the signal
# Outline: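 Fluorescence ELISA of cell-surface CD38 served as the read-out, with either increase or decrease fitted against DMSO controls. Cells were a human umbilical vein endothelium plus PBMC co-culture under SEB/TSST-1 stimulation, measured 24 h after dosing.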
# [7] = read-out: CD40, CD40 (gene 958); assay: BSK_SAg_CD40: BioMAP Diversity Plus: SAg Assay for CD40 Biomarker Activity (AID 2283088); details: primary human HUVEC with PBMC; actives raise or lower the signal
# Outline: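 HUVEC plus PBMC co-culture, superantigen-activated, with CD40 read by ELISA 24 h after dosing. Curves fitted in both directions against DMSO. Overt cytotoxicity checked by parallel SRB total-protein staining.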
# [8] = read-out: CD69, CD69 (gene 969); assay: BSK_SAg_CD69: BioMAP Diversity Plus: SAg Assay for CD69 Biomarker Activity (AID 2283089); details: primary human HUVEC with PBMC; actives raise or lower the signal;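 on AC50: cell surface CD69 protein quantified by ELISA with fluorescence detection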
# Outline: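 ELISA, fluorescence read-out: CD69 on human umbilical vein endothelial cell + PBMC co-culture, 24 h post-dosing. Gain or loss of signal fitted bidirectionally against DMSO baseline.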
# [9] = read-out: Monocyte Chemoattractant Protein-1 (MCP1), CCL2 (gene 6347); assay: BSK_SAg_MCP1: BioMAP Diversity Plus: SAg Assay for Monocyte Chemoattractant Protein-1 (MCP1) Biomarker Activity (AID 2283090); details: primary human HUVEC with PBMC; actives raise or lower the signal
# Outline: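 MCP-1 levels in the endothelial–PBMC SAg co-culture were quantified by ELISA at 24 h post-dosing; both increases and decreases versus DMSO scored. Cytotoxicity monitored by SRB total protein in parallel cultures.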
# [10] = read-out: E-selectin (Homo sapiens) (UniProt P16581); assay: BSK_SAg_Eselectin: BioMAP Diversity Plus: SAg Assay for Eselectin Biomarker Activity (AID 2283091); details: primary human HUVEC with PBMC; actives raise or lower the signal
# Outline: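 Human umbilical vein endothelial cells co-cultured with peripheral blood mononuclear cells, SAg system. E-selectin is measured by ELISA 24 h after dosing and fitted bidirectionally against DMSO. Cytotoxicity is checked by SRB staining of parallel cultures.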
# [11] = BSK_SAg_PBMCCytotoxicity: PBMC Cytotoxicity Assessment in the BioMAP Diversity Plus: SAg Assay (AID 2283093); details: primary human HUVEC with PBMC;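 further: PBMC viability measured as Alamar Blue reduction fluorescence at 546/580 nm; fitted both ways against DMSO so a hit may be loss or gain of signal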;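 on AC50: PBMC superantigen activated with SEB plus TSST-1 one hour after compound addition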
# Outline: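 HUVEC/PBMC co-culture; PBMC exposed to chemical 1 h before SEB and TSST-1 activation (20 ng/mL each), incubated 90 h, then Alamar Blue 6 h, fluorescence 546/580 nm. Bidirectional fit versus DMSO baseline.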
# [12] = read-out: Interleukin-8 (IL8), CXCL8 (gene 3576); assay: BSK_SAg_IL8: BioMAP Diversity Plus: SAg Assay for Interleukin-8 (IL8) Biomarker Activity (AID 2283094); details: primary human HUVEC with PBMC; actives raise or lower the signal
# Outline: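 In this co-culture of human umbilical vein endothelium with peripheral blood mononuclear cells, IL-8 is assayed by ELISA at 24 h. DMSO serves as baseline for bidirectional curve fitting.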
# [13] = BSK_SAg_Proliferation: Cell Proliferation Assessment in the BioMAP Diversity Plus: SAg Assay (AID 2283095); details: primary human HUVEC with PBMC;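 further: relative cell number as total protein by SRB absorbance in sub-confluent culture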
# Outline: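 Readout is SRB-stained protein (560 nm) in a primary human HUVEC and PBMC co-culture; sub-confluent cultures are read at 96 h. Activity is fitted bidirectionally using DMSO as baseline.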
# [14] = BSK_SAg_SRB: Viability Assessment in the BioMAP Diversity Plus: SAg Assay (AID 2283096); details: primary human HUVEC with PBMC;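 further: cells read one day after compound addition; hits may be either gain or loss of signal compared with DMSO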
# Outline: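 Human umbilical vein endothelial cells co-cultured with PBMC, read 24 h after compound dosing. Total protein measured by sulforhodamine B staining (0.1% SRB after 10% TCA fixation, absorbance 560 nm); bidirectional fit versus DMSO baseline.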
# [15] = target: human CYP2B6, CYP2B6 (gene 1555) (UniProt P20813); assay: NVS_ADME_hCYP2B6: NovaScreen (NVS) CYP450-related Enzyme Activity (ADME) Assay for human CYP2B6 (AID 2283101; active means hit-call score of the fitted dose curve at least 0.9, where 1 is the maximum)
# human CYP2B6, CYP2B6 (gene 1555), sequence (P20813 whole entry, looked up): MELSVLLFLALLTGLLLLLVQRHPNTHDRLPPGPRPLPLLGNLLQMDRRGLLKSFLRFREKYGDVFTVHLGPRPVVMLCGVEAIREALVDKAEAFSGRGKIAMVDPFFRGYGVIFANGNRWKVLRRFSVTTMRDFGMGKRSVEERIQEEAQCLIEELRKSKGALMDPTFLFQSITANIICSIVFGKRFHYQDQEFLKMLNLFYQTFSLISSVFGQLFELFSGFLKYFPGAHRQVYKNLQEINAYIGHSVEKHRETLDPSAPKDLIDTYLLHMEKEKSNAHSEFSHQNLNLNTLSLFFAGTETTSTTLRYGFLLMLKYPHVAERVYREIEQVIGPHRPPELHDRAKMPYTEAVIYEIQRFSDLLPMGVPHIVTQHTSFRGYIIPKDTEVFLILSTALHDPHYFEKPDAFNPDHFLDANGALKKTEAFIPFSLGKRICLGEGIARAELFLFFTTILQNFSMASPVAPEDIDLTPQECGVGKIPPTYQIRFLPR
# Outline: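 Fluorescence-based enzyme activity of recombinant human CYP2B6, measured 1 h post-dose against acetonitrile vehicle baseline. Screened at a single concentration of 10 uM in duplicate before concentration-response follow-up.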
# [16] = target: human CYP2D6, CYP2D6 (gene 1565) (UniProt P10635); assay: NVS_ADME_hCYP2D6: NovaScreen (NVS) CYP450-related Enzyme Activity (ADME) Assay for human CYP2D6 (AID 2283107; active means hit-call score of the fitted dose curve at least 0.9, where 1 is the maximum)
# human CYP2D6, CYP2D6 (gene 1565), sequence (P10635 whole entry, looked up): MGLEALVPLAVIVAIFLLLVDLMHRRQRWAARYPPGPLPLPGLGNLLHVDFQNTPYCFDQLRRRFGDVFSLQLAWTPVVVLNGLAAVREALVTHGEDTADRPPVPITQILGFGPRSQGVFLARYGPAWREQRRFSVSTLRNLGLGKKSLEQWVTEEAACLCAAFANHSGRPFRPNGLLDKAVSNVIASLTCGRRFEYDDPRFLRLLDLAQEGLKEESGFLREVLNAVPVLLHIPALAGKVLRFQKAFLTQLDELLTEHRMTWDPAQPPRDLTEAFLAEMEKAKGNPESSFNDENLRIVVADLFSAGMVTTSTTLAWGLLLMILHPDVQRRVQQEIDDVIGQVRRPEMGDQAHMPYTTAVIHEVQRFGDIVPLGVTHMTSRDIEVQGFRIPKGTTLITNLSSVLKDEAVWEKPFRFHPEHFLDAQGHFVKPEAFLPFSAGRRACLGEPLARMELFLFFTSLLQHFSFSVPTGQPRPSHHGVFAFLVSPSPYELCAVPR
# Outline: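 Cell-free assay using recombinant human CYP2D6 expressed in insect cells, with a fluorogenic substrate read after 1 h. Primary screen in duplicate at 10 uM; actives followed up in concentration series. Loss of signal fitted relative to acetonitrile.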
# [17] = target: human CYP2C9, CYP2C9 (gene 1559) (UniProt P11712); assay: NVS_ADME_hCYP2C9: NovaScreen (NVS) CYP450-related Enzyme Activity (ADME) Assay for human CYP2C9 (AID 2283108; active means hit-call score of the fitted dose curve at least 0.9, where 1 is the maximum)
# human CYP2C9, CYP2C9 (gene 1559), sequence (P11712 whole entry, looked up): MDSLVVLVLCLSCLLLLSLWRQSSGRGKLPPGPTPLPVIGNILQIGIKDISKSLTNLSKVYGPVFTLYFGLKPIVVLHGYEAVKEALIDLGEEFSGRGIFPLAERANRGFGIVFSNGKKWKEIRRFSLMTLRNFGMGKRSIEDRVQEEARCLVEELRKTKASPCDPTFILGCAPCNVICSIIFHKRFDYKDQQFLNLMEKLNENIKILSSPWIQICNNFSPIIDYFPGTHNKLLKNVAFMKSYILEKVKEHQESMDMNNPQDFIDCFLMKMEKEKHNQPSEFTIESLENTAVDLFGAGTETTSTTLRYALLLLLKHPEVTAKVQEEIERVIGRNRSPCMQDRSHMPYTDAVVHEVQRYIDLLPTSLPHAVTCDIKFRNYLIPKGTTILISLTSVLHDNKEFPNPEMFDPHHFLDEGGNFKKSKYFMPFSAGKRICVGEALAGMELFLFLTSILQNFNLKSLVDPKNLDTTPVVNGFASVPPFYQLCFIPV
# Outline: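 Recombinant human CYP2C9 expressed in SF9 cells, fluorogenic substrate, fluorescence read 0.75 h after dosing. Chemicals first run in duplicate at 10 uM, with actives followed in concentration series; loss of signal versus acetonitrile baseline.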
# [18] = read-out: Monokine induced gamma interferon (MIG), CXCL9 (gene 4283); assay: BSK_SAg_MIG: BioMAP Diversity Plus: SAg Assay for Monokine induced gamma interferon (MIG) Biomarker Activity (AID 2283092); details: primary human HUVEC with PBMC; actives raise or lower the signal
# Outline: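 ELISA readout of MIG/CXCL9; primary human umbilical vein endothelial cells co-cultured with peripheral blood mononuclear cells; 24 h post-dose; gain/loss fit vs DMSO baseline.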
# [19] = target: human CYP19A1, CYP19A1 (gene 1588) (UniProt P11511); assay: NVS_ADME_hCYP19A1: NovaScreen (NVS) CYP450-related Enzyme Activity (ADME) Assay for human CYP19A1 (AID 2283098; active means hit-call score of the fitted dose curve at least 0.9, where 1 is the maximum)
# human CYP19A1, CYP19A1 (gene 1588), sequence (P11511 whole entry, looked up): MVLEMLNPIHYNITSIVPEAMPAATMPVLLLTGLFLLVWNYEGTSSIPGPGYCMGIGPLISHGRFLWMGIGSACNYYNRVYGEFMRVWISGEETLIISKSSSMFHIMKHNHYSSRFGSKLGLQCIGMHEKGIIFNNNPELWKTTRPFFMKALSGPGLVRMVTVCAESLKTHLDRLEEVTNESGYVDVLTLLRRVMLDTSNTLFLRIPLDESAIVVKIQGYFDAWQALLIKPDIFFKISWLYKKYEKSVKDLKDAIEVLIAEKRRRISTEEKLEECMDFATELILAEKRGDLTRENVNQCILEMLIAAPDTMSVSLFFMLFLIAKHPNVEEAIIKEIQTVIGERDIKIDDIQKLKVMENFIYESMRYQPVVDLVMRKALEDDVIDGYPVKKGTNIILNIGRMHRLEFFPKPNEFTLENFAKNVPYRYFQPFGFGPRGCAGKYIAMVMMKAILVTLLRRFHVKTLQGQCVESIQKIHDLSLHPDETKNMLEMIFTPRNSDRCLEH
# Outline: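 Recombinant enzyme in a cell-free format, read 0.5 h after dosing by fluorescence from a fluorogenic substrate. Loss of signal was fitted against acetonitrile as baseline. Primary screen in duplicate at 10 uM, actives then tested in concentration series.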
# E-selectin (Homo sapiens), sequence (P16581 whole entry, looked up): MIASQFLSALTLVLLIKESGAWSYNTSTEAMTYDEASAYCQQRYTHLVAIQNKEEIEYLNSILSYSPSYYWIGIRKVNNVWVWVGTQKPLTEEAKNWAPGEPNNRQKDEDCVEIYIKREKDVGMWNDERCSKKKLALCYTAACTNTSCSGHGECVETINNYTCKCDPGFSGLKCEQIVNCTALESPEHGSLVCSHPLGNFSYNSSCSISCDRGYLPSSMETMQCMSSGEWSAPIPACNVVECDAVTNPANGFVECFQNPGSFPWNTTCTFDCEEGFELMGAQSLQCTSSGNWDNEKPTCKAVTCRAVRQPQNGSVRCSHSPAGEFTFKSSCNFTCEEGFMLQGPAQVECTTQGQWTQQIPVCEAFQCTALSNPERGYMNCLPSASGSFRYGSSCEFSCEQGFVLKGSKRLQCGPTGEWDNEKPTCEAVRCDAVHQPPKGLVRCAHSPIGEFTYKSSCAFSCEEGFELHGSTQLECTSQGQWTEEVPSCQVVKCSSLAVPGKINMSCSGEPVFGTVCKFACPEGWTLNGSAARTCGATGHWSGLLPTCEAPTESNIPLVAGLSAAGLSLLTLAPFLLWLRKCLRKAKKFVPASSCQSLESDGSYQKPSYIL
# Tumor necrosis factor (Homo sapiens), sequence (P01375 whole entry, looked up): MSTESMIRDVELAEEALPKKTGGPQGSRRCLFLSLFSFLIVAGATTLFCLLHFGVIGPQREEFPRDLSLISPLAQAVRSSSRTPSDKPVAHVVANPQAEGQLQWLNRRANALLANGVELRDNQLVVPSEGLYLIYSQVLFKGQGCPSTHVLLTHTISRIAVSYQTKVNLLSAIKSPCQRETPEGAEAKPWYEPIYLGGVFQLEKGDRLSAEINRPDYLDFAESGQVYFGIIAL
smiles,measurement,setting,value
Nc1ccc(N=Nc2ccccc2)cc1,AC50,[1],3.55 µM (active)
same,outcome,[2],inactive
same,outcome,[3],inactive
same,AC50,[4],6.01 µM (active)
same,AC50,[5],14.2 µM (active)
same,outcome,[6],inactive
same,outcome,[7],inactive
same,outcome,[8],inactive
same,outcome,[9],inactive
same,outcome,[10],inactive
same,outcome,[11],inactive
same,outcome,[12],inactive
same,outcome,[13],inactive
same,outcome,[14],inactive
same,AC50,[15],0.261 µM (active)
same,outcome,[16],inactive
same,AC50,[17],7.26 µM (active)
CCC(C)c1ccc(O)cc1 (stereo not given),AC50,[1],4.17 µM (active)
same,outcome,[2],inactive
same,outcome,[3],inactive
same,outcome,[4],inactive
same,outcome,[5],inactive
same,outcome,[7],inactive
same,outcome,[8],inactive
same,outcome,[9],inactive
same,outcome,[10],inactive
same,outcome,[18],inactive
same,outcome,[11],inactive
same,outcome,[12],inactive
same,outcome,[13],inactive
same,outcome,[14],inactive
Clc1ccccc1Cl,outcome,[1],inactive
same,outcome,[2],inactive
same,outcome,[3],inactive
same,outcome,[4],inactive
same,outcome,[5],inactive
same,outcome,[7],inactive
same,outcome,[8],inactive
same,outcome,[9],inactive
same,outcome,[10],inactive
same,outcome,[11],inactive
same,outcome,[12],inactive
same,outcome,[13],inactive
same,outcome,[14],inactive
same,outcome,[19],inactive
O=C1CCCO1,outcome,[1],inactive
same,outcome,[2],inactive
same,outcome,[3],inactive
same,outcome,[4],inactive
same,outcome,[5],inactive
same,outcome,[7],inactive
same,outcome,[8],inactive
same,outcome,[9],inactive
same,outcome,[10],inactive
same,outcome,[18],inactive
same,outcome,[11],inactive
same,outcome,[12],inactive
same,outcome,[13],inactive
same,outcome,[14],inactive
CCCSC(=O)N(CCC)CCC,outcome,[1],inactive
same,outcome,[2],inactive
same,outcome,[3],inactive
same,outcome,[4],inactive
same,outcome,[5],inactive
same,outcome,[6],inactive
same,outcome,[7],inactive
same,outcome,[8],inactive
same,outcome,[9],inactive
same,outcome,[10],inactive
same,outcome,[11],inactive
same,outcome,[12],inactive
same,outcome,[13],inactive
same,outcome,[14],inactive
CN(C)c1ccccc1,outcome,[1],inactive
same,outcome,[2],inactive
same,outcome,[3],inactive
same,outcome,[4],inactive
same,outcome,[5],inactive
same,outcome,[6],inactive
same,outcome,[7],inactive
same,outcome,[8],inactive
same,outcome,[9],inactive
same,outcome,[10],inactive
same,outcome,[11],inactive
same,outcome,[12],inactive
same,outcome,[13],inactive
same,outcome,[14],inactive
CC(C)(C)OOC(=O)c1ccccc1,outcome,[1],inactive
same,outcome,[2],inactive
same,outcome,[3],inactive
same,outcome,[4],inactive
same,outcome,[5],inactive
same,outcome,[8],inactive
same,outcome,[9],inactive
same,outcome,[10],inactive
same,outcome,[11],inactive
same,outcome,[12],inactive
same,outcome,[13],inactive
same,outcome,[14],inactive
CC(C)(C)OOC(C)(C)CCC(C)(C)OOC(C)(C)C,outcome,[1],inactive
same,outcome,[2],inactive
same,outcome,[3],inactive
same,outcome,[4],inactive
same,outcome,[5],inactive
same,outcome,[7],inactive
same,outcome,[8],inactive
same,outcome,[9],inactive
same,outcome,[10],inactive
same,outcome,[11],inactive
same,outcome,[12],inactive
same,outcome,[13],inactive
same,outcome,[14],inactive
c1ccc(C2CO2)cc1 (stereo not given),outcome,[1],inactive
same,outcome,[2],inactive
same,outcome,[3],inactive
same,outcome,[4],inactive
same,outcome,[5],inactive
same,outcome,[7],inactive
same,outcome,[8],inactive
same,outcome,[9],inactive
same,outcome,[10],inactive
same,outcome,[18],inactive
same,outcome,[11],inactive
same,outcome,[12],inactive
same,outcome,[13],inactive
same,outcome,[14],inactive
CCCCCCCCn1sccc1=O,AC50,[1],0.857 µM (active)
same,AC50,[2],7.58 µM (active)
same,AC50,[3],4.04 µM (active)
same,AC50,[4],1.04 µM (active)
same,AC50,[5],6.97 µM (active)
same,AC50,[7],10.2 µM (active)
same,AC50,[8],10.7 µM (active)
same,AC50,[9],11.7 µM (active)
same,AC50,[10],12.8 µM (active)
same,AC50,[11],3.84 µM (active)
same,AC50,[12],13.4 µM (active)
same,AC50,[13],1.76 µM (active)
same,AC50,[14],20.8 µM (active)
same,AC50,[15],0.975 µM (active)
same,AC50,[16],7.91 µM (active)
same,AC50,[17],7.51 µM (active)
CN(C)[C@@H]1C(=O)C(C(N)=O)=C(O)[C@@]2(O)C(=O)C3=C(O)c4c(O)cccc4[C@@](C)(O)[C@H]3C[C@@H]12,outcome,[1],inactive
same,outcome,[2],inactive
same,outcome,[3],inactive
same,outcome,[4],inactive
same,outcome,[5],inactive
same,outcome,[6],inactive
same,outcome,[7],inactive
same,outcome,[8],inactive
same,outcome,[9],inactive
same,outcome,[10],inactive
same,outcome,[11],inactive
same,outcome,[12],inactive
same,outcome,[13],inactive
same,outcome,[14],inactive
Brc1ccc(Oc2ccccc2)cc1,outcome,[1],inactive
same,outcome,[2],inactive
same,outcome,[3],inactive
same,outcome,[4],inactive
same,outcome,[5],inactive
same,outcome,[7],inactive
same,outcome,[8],inactive
same,outcome,[9],inactive
same,outcome,[10],inactive
same,outcome,[18],inactive
same,outcome,[11],inactive
same,outcome,[12],inactive
same,outcome,[13],inactive
same,outcome,[14],inactive
